We go through one sequence from article PMC7862700, “An all-to-all approach to the identification of sequence-specific readers for epigenetic DNA modifications on cytosine”.

Experiment in all cases: DAPPL (digital affinity profiling via proximity ligation, sequencing); 10 mM Tris-HCl pH 7.5, 50 mM NaCl, 1 mM DTT, 4% glycerol, room temperature, 30 min; GST-TFs on glutathione beads, 16-mer random dsDNA library, 0.1% formaldehyde crosslink after washing; high values mean tight binding
Details in all cases: protein: recombinant; tags: N-terminal GST; dsDNA, one strand shown

Test [1] has as its target T1, ELK1 (Homo sapiens, UniProt P19419 1-428).
T1 sequence: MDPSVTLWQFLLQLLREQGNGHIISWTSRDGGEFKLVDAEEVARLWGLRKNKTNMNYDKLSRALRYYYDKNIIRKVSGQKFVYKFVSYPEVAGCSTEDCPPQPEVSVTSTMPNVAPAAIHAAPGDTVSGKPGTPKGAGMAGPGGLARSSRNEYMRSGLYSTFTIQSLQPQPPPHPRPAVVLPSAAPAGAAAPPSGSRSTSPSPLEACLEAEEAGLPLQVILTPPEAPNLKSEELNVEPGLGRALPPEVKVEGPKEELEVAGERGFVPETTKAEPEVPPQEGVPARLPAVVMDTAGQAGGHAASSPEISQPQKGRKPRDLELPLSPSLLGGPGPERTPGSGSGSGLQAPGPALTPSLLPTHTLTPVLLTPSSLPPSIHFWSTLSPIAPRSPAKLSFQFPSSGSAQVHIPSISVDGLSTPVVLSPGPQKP
Summed up: (§1)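 Sequencing on an Illumina NextSeq500 followed washing, crosslinking with 0.1% formaldehyde, proximity ligation (BsaI/T4 ligase, 1 h, 37 °C) and PCR amplification of pools that had been incubated for 30 min at room temperature with 200 nmole of a random double-stranded 16-mer DNA library in Tris/NaCl/DTT/glycerol buffer. Each pool held DNA-barcoded human transcription factors, expressed in yeast as GST fusions and captured on glutathione beads, plus a tag-only sample. Binding signal is a hexamer's read frequency for a factor divided by its frequency in the tag-only sample.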

The target of test [2] is T2, GABPA (Homo sapiens, UniProt Q06546 1-454).
T2 sequence: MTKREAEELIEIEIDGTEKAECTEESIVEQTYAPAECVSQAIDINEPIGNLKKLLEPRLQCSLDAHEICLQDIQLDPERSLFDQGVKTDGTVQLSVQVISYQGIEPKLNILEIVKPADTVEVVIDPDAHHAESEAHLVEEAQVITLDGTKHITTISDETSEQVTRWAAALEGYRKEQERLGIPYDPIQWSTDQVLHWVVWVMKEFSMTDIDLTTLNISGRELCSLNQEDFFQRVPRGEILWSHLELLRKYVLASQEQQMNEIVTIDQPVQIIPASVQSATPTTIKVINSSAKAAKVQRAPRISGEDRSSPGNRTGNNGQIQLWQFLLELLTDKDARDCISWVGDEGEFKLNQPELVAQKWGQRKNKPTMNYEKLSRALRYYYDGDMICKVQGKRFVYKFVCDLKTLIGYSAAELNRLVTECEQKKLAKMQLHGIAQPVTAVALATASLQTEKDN
Summed up: as §1

The target of test [3] is T3, ERG (Homo sapiens, UniProt P11308 1-479).
T3 sequence: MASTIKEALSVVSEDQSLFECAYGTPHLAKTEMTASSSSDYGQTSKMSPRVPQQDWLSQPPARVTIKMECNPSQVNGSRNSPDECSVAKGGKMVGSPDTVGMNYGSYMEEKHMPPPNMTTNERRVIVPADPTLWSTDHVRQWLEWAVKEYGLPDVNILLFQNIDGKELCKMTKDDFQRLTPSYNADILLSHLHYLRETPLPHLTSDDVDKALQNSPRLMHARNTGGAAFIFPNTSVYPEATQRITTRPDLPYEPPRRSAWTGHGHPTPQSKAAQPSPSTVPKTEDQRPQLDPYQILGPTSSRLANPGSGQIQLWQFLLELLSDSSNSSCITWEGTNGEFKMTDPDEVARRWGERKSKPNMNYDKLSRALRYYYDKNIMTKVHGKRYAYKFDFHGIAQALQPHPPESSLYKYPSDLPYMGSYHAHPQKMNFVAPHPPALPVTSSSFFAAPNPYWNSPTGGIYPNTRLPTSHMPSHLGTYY
Summed up: as §1

Test [4] has as its target ELF1 (Homo sapiens, UniProt P32519 1-619). Summed up:
as §1

The target in test [5] is T4, EHF (Homo sapiens, UniProt Q9NZC4 1-300).
T4 sequence: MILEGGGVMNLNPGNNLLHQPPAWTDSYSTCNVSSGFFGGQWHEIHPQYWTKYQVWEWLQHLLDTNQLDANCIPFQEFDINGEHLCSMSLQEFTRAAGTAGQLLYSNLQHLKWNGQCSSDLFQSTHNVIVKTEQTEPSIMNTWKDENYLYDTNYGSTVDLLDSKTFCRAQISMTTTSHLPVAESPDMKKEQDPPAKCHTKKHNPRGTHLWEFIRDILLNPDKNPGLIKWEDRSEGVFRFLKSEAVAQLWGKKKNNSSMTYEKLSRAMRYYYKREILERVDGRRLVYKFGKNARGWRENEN
In outline: as §1

The target in test [6] is SPIB (Homo sapiens, UniProt Q01892 1-262). In outline: as §1
SPIB, sequence (Q01892 whole entry): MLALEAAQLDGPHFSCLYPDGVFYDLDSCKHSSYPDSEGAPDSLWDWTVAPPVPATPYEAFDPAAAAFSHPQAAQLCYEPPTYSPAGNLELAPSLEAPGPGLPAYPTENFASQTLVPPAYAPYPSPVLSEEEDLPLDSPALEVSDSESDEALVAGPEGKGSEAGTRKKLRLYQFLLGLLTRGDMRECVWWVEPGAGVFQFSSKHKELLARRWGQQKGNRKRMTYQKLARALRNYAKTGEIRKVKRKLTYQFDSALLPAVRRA
Test [7] addresses T5, SPIC (Homo sapiens, UniProt Q8N5J4 1-248).
T5 sequence: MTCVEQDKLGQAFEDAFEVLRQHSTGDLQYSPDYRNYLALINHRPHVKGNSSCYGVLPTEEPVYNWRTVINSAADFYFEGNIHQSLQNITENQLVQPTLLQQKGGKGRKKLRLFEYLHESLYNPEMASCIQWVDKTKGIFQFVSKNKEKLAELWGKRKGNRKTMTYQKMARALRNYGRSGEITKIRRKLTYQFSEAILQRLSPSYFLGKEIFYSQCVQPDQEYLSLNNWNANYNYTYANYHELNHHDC
Summed up: as §1

Test [8] deals with ELF4 (Homo sapiens, UniProt Q99607 1-663). In outline:
as §1

In test [9] the target is T6, ELK4 (Homo sapiens, UniProt P28324-2 1-405).
T6 sequence: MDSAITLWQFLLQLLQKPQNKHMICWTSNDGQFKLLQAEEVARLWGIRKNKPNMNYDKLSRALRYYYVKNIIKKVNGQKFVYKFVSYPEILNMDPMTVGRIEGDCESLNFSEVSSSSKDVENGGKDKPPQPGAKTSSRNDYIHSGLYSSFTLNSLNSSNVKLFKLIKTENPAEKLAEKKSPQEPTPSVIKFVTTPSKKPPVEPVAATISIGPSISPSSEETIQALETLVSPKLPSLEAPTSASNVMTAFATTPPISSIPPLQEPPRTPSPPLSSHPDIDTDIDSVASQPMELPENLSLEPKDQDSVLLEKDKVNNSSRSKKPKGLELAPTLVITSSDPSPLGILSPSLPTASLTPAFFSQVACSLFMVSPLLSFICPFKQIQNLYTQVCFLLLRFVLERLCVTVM
Summed up:
as §1

The target in test [10] is ETV1 (Homo sapiens, UniProt P50549 1-477). Summed up: as §1
ETV1, sequence (P50549 whole entry): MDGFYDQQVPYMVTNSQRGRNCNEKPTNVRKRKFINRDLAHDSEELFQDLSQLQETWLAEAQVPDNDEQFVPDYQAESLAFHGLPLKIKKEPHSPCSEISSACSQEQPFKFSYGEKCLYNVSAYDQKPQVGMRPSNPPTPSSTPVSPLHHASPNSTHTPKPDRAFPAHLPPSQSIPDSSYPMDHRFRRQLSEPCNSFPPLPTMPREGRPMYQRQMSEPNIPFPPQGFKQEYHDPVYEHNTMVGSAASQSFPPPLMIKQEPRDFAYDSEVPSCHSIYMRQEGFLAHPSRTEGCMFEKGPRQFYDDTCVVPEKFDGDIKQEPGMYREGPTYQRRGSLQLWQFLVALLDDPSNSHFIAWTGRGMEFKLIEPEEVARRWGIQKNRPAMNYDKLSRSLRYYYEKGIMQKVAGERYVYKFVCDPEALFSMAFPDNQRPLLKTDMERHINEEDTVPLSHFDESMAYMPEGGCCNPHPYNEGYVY
Test [11] concerns the target T7, ERF (Homo sapiens, UniProt P50548 1-548).
T7 sequence: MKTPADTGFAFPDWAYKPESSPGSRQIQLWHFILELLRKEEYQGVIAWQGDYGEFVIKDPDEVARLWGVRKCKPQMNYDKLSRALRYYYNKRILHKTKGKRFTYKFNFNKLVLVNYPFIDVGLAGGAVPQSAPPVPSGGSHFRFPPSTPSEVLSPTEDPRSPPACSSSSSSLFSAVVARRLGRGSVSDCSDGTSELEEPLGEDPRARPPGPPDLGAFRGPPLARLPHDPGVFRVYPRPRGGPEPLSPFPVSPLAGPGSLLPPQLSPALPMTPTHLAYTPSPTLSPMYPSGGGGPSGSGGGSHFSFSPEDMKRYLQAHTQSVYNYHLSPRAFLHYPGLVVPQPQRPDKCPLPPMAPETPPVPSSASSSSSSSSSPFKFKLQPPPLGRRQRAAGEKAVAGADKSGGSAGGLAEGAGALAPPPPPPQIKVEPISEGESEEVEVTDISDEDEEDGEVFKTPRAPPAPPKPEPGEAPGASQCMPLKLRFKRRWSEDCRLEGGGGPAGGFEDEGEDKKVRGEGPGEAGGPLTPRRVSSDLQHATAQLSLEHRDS
In outline:
as §1

Test [12] has as its target T8, ETV3L (Homo sapiens, UniProt Q6ZN32 1-361).
T8 sequence: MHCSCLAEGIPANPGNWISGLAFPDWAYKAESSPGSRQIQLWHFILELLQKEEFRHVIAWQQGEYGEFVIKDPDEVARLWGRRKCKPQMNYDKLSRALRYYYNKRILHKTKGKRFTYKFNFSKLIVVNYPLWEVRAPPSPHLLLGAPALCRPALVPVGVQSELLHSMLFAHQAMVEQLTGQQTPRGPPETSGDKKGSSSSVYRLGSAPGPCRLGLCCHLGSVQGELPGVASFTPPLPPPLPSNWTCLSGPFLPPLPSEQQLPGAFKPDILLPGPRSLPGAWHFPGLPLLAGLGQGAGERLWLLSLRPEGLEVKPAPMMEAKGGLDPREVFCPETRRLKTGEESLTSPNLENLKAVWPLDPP
Summed up: as §1

Test [13] concerns the target T9, ETS2 (Homo sapiens, UniProt P15036 1-469).
T9 sequence: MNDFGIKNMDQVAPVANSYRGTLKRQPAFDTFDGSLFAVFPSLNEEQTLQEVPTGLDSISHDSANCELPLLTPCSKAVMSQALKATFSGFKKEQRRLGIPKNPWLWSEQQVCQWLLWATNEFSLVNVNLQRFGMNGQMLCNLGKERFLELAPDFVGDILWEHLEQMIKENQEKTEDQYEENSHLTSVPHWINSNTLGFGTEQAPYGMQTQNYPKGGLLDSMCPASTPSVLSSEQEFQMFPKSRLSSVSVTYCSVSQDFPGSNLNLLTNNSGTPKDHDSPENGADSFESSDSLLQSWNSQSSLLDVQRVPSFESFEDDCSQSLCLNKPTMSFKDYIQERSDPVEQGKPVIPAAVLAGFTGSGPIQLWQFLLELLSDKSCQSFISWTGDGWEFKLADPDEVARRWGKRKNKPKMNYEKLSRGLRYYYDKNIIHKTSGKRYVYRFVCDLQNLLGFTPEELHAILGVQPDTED
In outline: as §1

Test [14] deals with T10, ETV7 (Homo sapiens, UniProt Q9Y603 1-341).
T10 sequence: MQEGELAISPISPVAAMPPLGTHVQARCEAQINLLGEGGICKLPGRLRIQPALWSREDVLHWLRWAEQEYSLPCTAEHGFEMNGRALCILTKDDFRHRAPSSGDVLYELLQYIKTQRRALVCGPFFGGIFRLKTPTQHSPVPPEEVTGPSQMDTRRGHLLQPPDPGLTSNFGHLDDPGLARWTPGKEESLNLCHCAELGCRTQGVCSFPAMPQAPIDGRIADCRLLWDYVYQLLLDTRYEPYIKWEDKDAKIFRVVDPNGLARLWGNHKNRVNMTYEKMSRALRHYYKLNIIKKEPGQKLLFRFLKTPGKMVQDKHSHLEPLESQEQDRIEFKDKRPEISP
In outline: as §1

Test [15] addresses ETV6 (Homo sapiens, UniProt P41212 1-452). In outline: as §1

ELF4, sequence (Q99607 whole entry): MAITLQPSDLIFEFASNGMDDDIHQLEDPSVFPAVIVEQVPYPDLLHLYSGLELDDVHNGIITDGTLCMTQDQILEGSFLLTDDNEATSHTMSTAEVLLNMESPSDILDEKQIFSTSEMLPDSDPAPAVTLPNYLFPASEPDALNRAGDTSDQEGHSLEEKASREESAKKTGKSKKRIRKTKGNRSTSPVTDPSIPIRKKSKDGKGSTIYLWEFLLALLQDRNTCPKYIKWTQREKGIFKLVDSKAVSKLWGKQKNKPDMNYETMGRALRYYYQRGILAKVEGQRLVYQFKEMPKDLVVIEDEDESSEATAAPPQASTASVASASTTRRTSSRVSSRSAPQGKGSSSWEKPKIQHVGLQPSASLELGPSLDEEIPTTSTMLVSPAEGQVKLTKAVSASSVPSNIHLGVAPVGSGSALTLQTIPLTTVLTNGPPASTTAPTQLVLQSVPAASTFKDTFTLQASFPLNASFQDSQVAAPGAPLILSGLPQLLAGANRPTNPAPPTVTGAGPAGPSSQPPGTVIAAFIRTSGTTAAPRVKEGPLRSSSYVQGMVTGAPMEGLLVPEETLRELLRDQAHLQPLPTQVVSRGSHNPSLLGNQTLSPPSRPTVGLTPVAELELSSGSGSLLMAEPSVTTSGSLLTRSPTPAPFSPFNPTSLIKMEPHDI
ETV6, sequence (P41212 whole entry): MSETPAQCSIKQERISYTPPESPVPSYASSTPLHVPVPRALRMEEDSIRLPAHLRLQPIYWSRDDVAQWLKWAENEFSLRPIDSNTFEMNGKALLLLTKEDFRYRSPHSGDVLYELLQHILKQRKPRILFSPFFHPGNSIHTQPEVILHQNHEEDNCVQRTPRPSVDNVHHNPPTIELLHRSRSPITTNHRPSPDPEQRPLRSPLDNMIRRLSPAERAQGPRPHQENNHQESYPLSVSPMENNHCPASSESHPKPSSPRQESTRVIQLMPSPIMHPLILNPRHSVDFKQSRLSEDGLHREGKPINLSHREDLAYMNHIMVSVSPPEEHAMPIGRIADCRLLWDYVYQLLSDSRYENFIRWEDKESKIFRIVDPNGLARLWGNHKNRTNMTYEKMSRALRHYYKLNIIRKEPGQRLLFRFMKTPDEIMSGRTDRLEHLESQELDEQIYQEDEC
ELF1, sequence (P32519 whole entry): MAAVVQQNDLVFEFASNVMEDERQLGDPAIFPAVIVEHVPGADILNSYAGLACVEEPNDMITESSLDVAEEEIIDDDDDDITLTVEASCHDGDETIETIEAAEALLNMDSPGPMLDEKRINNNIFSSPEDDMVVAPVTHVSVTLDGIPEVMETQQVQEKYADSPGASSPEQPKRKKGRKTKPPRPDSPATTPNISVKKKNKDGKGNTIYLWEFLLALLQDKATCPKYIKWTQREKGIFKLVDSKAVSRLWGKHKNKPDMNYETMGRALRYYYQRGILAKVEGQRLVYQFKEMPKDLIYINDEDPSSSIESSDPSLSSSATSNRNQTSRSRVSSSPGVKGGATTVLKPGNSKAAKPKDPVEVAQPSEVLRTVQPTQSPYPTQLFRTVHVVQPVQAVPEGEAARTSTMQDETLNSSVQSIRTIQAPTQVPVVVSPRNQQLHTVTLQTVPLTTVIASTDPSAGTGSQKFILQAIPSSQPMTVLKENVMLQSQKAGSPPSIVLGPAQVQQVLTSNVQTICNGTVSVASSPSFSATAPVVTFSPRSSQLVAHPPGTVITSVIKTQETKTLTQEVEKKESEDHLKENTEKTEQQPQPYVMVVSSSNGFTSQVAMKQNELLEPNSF

Consider GTTCGC, for which the binding signal in test [1] is 1.08 fold enrichment (6-mer frequency, TF over GST control); in [2], 1.03 fold enrichment (6-mer frequency, TF over GST control); in test [3], 1.04 fold enrichment (6-mer frequency, TF over GST control); in test [4], 1.02 fold enrichment (6-mer frequency, TF over GST control); in [5], 1.05 fold enrichment (6-mer frequency, TF over GST control); in test [6], 1.11 fold enrichment (6-mer frequency, TF over GST control). The binding signal in [7] was 1.17 fold enrichment (6-mer frequency, TF over GST control); in [8], 1.1 fold enrichment (6-mer frequency, TF over GST control); in test [9], 1.16 fold enrichment (6-mer frequency, TF over GST control); in [10] it was 1.14 fold enrichment (6-mer frequency, TF over GST control); in test [11], 1.18 fold enrichment (6-mer frequency, TF over GST control); in test [12], 1.07 fold enrichment (6-mer frequency, TF over GST control). Besides, the binding signal in [13] was 1 fold enrichment (6-mer frequency, TF over GST control); in test [14], 1.02 fold enrichment (6-mer frequency, TF over GST control); in test [15] it was 1.07 fold enrichment (6-mer frequency, TF over GST control).
